Of roughly 8,800 targets only a part is listed; those with a hit were picked by preference. About 0.5% of all pairs of compound and target were hits. Unmarked numbers belong to inactive results.

This is an account of results in the supplement of paper PMC10849652.

Common to all, as to assay: log2 fold change, soluble protein after heating vs DMSO (PISA); higher = thermal stabilisation; K562 lysate, 10 uM; active = over 0.2 and 3.5 SD of the protein, either way, in both replicates (recomputed)
Compound in test [1]: C1=CC=C(C=C1)[C@H](COC2=CC3=C(C=C2)NC(=O)N3)NC(=O)C4=CC=CN(C4=O)CC5=CC(=C(C=C5)F)F
The gist of the method: (§1)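 To prepare the extract, K562 pellets were dounce-homogenised in PBS pH 7.4 with 1 mM MgCl2, giving crude material at 1 mg/mL protein. This was treated with 10 μM compound for 30 min, then heated in aliquots for 3 min over 48°C-58°C before pooling and addition of NP-40 to 0.5% at 4°C. Centrifugation at 21,000xg for 90 min left soluble protein in the supernatant, which TMTpro 16plex LC-MS/MS quantified with equalised channel sums. Results are log-two fold changes in thermal stability compared with solvent controls, from duplicates.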

Compound in test [2]: CC1=C(SC2=C1C(=N[C@H](C3=NN=C(N32)C)CC(=O)N)C4=CC=C(C=C4)Cl)C
The gist of the method: as §1

Compound in test [3]: Cc1sc2c(c1C)C(c1ccc(Cl)cc1)=N[C@@H](CC(=O)OC(C)(C)C)c1nnc(C)n1-2
The gist of the method:
as §1

Compound in test [4]: CC1=C2C(=CC=C1)N=C(N(C2=O)C3=CC=CC=C3C)CN4C=NC5=C(N=CN=C54)N
The gist of the method:
as §1

Compound in test [5]: c1ccc([C@@H]2C[C@H]2NC2CCNCC2)cc1
The essentials: as §1

UniProt Q15173, sequence (Q15173 whole entry, looked up): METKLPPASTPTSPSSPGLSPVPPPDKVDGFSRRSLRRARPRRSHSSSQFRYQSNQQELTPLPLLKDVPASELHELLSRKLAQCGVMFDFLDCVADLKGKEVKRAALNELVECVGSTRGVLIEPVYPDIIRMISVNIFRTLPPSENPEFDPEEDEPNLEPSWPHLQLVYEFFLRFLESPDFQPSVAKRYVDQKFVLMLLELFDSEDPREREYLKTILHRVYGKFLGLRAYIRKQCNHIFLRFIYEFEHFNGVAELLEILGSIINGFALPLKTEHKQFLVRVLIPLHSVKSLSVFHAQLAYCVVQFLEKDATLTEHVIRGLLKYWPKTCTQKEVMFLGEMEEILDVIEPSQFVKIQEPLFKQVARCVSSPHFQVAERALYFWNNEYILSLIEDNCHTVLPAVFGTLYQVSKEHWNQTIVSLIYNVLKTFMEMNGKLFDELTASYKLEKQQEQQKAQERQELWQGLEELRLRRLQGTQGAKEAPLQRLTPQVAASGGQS
UniProt Q8TEQ8, sequence (Q8TEQ8 whole entry, looked up): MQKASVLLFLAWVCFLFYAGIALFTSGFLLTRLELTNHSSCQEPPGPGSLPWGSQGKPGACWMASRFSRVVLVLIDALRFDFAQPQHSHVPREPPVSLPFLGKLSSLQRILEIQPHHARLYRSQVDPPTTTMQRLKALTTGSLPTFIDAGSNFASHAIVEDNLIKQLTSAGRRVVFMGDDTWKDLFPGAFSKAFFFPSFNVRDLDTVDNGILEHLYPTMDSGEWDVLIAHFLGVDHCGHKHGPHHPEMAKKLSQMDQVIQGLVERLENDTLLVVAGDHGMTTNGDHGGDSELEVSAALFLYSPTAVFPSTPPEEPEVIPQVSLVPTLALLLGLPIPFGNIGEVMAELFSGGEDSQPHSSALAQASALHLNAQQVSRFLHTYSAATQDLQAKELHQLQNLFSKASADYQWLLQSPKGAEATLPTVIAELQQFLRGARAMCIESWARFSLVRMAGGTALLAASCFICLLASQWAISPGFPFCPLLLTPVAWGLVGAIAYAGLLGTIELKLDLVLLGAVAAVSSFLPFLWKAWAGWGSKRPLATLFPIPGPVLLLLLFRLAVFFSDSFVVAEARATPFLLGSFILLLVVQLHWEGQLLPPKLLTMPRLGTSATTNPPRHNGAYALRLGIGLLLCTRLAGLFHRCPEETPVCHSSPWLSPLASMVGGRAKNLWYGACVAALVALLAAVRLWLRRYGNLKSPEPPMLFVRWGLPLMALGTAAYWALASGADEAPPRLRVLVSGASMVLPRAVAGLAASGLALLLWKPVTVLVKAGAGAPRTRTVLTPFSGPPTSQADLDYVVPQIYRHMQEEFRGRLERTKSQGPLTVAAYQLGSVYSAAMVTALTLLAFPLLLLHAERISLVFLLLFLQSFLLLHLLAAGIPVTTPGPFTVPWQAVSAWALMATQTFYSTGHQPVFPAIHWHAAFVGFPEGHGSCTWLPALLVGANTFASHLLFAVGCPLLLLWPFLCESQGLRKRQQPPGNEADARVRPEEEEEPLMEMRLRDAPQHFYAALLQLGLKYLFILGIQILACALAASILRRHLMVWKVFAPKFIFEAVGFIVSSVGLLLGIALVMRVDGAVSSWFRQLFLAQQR
UniProt P27986, sequence (P27986 whole entry, looked up): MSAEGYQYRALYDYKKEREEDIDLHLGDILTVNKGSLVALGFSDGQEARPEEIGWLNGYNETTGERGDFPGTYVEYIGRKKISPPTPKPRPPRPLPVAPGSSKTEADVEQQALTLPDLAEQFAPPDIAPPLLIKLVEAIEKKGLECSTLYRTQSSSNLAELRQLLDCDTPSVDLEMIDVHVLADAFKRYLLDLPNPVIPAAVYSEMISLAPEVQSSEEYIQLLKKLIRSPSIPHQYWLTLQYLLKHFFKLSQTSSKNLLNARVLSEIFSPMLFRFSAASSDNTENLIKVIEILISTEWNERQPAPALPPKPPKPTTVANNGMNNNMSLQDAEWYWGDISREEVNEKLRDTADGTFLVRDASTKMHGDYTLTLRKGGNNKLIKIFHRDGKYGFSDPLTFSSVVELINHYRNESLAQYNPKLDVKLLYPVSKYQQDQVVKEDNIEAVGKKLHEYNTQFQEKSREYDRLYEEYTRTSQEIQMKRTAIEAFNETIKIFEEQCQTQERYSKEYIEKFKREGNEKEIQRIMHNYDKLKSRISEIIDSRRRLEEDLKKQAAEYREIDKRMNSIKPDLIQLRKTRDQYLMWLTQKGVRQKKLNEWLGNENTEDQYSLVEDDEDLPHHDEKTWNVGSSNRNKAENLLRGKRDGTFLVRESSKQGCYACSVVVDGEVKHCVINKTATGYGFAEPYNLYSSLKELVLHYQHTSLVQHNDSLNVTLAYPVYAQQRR
UniProt O15530, sequence (O15530 whole entry, looked up): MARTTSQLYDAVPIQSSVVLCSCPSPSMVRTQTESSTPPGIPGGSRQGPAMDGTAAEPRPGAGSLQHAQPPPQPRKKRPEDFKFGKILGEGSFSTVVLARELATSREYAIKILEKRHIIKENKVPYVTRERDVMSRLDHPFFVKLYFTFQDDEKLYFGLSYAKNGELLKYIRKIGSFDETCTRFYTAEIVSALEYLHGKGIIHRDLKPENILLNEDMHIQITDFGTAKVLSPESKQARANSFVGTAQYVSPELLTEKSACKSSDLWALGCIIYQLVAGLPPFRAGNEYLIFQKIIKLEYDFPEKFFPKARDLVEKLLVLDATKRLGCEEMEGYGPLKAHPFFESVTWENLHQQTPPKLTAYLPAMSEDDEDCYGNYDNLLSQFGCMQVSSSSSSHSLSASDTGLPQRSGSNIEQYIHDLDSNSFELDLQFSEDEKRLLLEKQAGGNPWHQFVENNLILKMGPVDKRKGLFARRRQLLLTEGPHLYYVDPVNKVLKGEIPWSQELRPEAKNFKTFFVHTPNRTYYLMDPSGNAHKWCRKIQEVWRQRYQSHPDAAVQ
UniProt Q99755, sequence (Q99755 whole entry, looked up): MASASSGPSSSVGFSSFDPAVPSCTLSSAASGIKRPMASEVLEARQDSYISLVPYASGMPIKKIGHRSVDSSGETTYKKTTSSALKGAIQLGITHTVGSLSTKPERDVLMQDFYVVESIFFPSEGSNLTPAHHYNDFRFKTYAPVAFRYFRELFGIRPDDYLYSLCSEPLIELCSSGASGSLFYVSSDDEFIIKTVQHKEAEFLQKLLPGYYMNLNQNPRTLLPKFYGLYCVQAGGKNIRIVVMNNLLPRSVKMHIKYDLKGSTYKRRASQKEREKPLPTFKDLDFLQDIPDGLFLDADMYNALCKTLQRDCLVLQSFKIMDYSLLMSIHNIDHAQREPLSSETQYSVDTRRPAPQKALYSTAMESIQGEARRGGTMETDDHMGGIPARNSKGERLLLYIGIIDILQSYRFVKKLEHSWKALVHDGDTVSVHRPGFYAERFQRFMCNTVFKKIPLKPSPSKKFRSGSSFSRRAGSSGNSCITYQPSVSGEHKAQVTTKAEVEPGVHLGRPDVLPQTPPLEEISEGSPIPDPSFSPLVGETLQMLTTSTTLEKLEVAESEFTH
UniProt Q9BRQ0, sequence (Q9BRQ0 whole entry, looked up): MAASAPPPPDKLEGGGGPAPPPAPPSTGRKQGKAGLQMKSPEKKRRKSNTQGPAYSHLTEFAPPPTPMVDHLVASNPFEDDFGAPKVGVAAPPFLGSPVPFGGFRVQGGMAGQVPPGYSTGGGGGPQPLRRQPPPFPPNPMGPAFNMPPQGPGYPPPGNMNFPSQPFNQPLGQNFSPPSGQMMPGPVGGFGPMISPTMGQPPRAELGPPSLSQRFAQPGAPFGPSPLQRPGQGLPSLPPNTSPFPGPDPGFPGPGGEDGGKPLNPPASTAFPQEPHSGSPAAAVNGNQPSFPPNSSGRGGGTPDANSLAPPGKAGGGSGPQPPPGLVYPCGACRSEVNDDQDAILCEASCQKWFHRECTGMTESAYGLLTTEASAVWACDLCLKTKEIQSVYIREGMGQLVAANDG
UniProt P54278, sequence (P54278 whole entry, looked up): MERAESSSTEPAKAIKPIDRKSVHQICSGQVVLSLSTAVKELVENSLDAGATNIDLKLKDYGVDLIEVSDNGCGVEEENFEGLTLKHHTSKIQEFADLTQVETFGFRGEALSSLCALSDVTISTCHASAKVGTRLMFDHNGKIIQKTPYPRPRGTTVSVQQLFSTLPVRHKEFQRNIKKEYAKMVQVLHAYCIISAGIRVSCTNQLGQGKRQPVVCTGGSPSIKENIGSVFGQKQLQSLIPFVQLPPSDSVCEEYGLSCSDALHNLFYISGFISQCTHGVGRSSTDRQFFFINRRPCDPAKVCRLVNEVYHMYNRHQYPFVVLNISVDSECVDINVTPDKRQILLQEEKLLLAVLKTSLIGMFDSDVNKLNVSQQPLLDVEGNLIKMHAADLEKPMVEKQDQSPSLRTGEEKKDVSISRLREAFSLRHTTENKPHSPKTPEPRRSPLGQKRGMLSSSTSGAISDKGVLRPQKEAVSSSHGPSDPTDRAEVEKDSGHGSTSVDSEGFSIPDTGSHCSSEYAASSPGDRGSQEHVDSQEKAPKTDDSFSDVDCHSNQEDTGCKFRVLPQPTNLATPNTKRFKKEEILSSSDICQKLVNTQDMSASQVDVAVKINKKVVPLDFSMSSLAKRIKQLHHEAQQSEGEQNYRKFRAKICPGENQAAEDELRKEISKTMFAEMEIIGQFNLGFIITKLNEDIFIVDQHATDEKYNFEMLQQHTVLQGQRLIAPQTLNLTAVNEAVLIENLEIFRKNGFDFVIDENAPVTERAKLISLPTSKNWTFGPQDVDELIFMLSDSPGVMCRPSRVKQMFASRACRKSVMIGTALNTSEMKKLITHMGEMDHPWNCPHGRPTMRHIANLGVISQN
UniProt O00764, sequence (O00764 whole entry, looked up): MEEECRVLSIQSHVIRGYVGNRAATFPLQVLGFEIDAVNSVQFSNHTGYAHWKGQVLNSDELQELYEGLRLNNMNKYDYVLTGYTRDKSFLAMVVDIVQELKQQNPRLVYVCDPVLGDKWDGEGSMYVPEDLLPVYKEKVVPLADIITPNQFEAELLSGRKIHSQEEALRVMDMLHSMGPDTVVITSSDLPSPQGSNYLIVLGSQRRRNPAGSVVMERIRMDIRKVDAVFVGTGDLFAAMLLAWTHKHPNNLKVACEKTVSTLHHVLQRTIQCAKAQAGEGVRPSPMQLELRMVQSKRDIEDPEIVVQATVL

For the target PPME1 (UniProt Q9Y570), the log2 fold change in test [1] is 0.057; in test [2], -0.02; in test [3], 0.06.
With PIGO (UniProt Q8TEQ8), the log2 fold change was -0.098 in test [1]; -0.058 in test [2]; -0.014 in test [4]; -0.023 in test [3]; 0.039 in test [5].
For PIK3R1 (UniProt P27986), in that order: -0.014, -0.065, 0.313, -0.024 and -0.007.
Turning to PFN3 (UniProt P60673), the values for the log2 fold change in test [4] and in test [5] were 0.072 and -0.004, respectively.
Consider PHGDH, A0A286YFE1, for which the log2 fold change in test [1] was 0.061; in test [2], -0.111; in test [3] it was -0.095.
As to PRKD3 (UniProt O94806), the log2 fold change in test [1] was 0.035; in test [2], 0; in test [4], 0.206; in test [5], -0.386.
Consider PPP2R5B (UniProt Q15173), for which the log2 fold change in test [1] was -0.08; in test [2], -0.037; in test [4], -0.024; in test [3], -0.006; in test [5], 0.066.
In the case of PDIA4, A0A499FI48, the log2 fold change is 0.083 in test [3] and 0.564 in test [5].
As to PLXND1 (UniProt Q9Y4D7), the log2 fold change is -0.039 in test [1], 0.082 in test [2] and 0.029 in test [3].
Consider PDE4DIP (UniProt E9PS60), for which the figures for the log2 fold change in test [4], in test [3] and in test [5] were 0.074, -0.12 and -0.257, respectively.
For PREP (UniProt H0Y5Y0), the log2 fold change in test [5] is 0.086.
For the target PIAS2 (UniProt O75928), the log2 fold change in test [4] is 0.001; in test [3], 0.046.
With PIK3CD (UniProt O00329), the log2 fold change in test [1] was -0.053; in test [2], 0.075; in test [4] it was 0.443 (active); in test [3], -0.027; in test [5], 0.043.
The corresponding values for PPIL3 (UniProt Q9H2H8) are 0.067, -0.012, 0.035, 0.028 and -0.237 (active).
On to PCYT1B (UniProt Q9Y5K3), for which the log2 fold change in test [1] is -0.006; in test [2], 0.033; in test [4], -0.01; in test [3], -0.03; in test [5], -0.073.
Take PNPLA4 (UniProt P41247): the log2 fold change in test [4] was -0.009; in test [3] it was 0.201; in test [5], -0.019.
As to PCBP2 (UniProt F8VRH0), in test [5], the log2 fold change was 0.232.
On to PTK2 isoform 2 (UniProt Q05397), for which the log2 fold change in test [1] is 0.07; in test [2] it was 0.081; in test [3], -0.324.
Regarding PRR4 (UniProt Q16378), the values for the log2 fold change in test [4] and in test [5] were -0.076 and -0.269, respectively.
Regarding PIP4K2B (UniProt P78356), the log2 fold change in test [1] is -0.063; in test [2], -0.078; in test [4], -0.014; in test [3] it was 0.036; in test [5], -0.108.
Turning to PHKG1 isoform 2 (UniProt Q16816), the figures for the log2 fold change in test [4], in test [3] and in test [5] were -0.375, -0.054 and -0.493, respectively.
For the target PUF60 isoform 2 (UniProt Q9UHX1), the log2 fold change was 0.091 in test [1], 0.109 in test [2], 0.035 in test [4] and 0.238 in test [5].
Take POM121C (UniProt A8CG34): the log2 fold change in test [1] was 0.058; in test [2], 0.042; in test [5], -0.02.
For POLR2F (UniProt U3KPV3), the log2 fold change in test [3] is -0.113.
For the target PIP5K1A (UniProt Q99755), the log2 fold change in test [1] was -0.058; in test [2] it was 0.067; in test [3], 0.059; in test [5] it was -0.096.
For the target PPP1R11 (UniProt O60927), the log2 fold change is -0.025 in test [1], -0.095 in test [2], 0.014 in test [3] and 0.001 in test [5].
For PDS5A (UniProt Q29RF7), the log2 fold change was -0.049 in test [1]; -0.031 in test [2]; 0.017 in test [4]; -0.011 in test [3]; 0.019 in test [5].
For PMS2 (UniProt P54278), in that order: -0.021, 0.005, 0.024, -0.031 and 0.039.
For POLD1 (UniProt P28340), the log2 fold change is 0.026 in test [1]; 0.003 in test [2]; 0.011 in test [4]; 0.03 in test [3]; 0.042 in test [5].
Take PLK1 (UniProt P53350): the log2 fold change was 0.033 in test [1]; 0.042 in test [2]; 0.052 in test [4]; -0.026 in test [3]; 0.084 in test [5].
Take PRG4 (UniProt Q92954): the log2 fold change was 0.03 in test [1], -0.081 in test [2], -0.059 in test [3] and -1.18 (active) in test [5].
For the target PDPK1 (UniProt O15530), the log2 fold change in test [2] is 0; in test [4] it was -0.035; in test [3] it was 0.022; in test [5], -0.069.
Take PFN1 (UniProt I3L3D5): the values for the log2 fold change in test [1], in test [2] and in test [5] were 0.007, 0.065 and 0.164, respectively.
Turning to NA (UniProt Q4G0T1), the log2 fold change in test [3] was -0.027; in test [5] it was -0.025.
As for PDXK (UniProt O00764), the log2 fold change in test [1] was 0.014; in test [2], -0.039; in test [4] it was -0.029; in test [3] it was -0.028; in test [5] it was -0.056.
Consider PRADC1 (UniProt Q9BSG0), for which the log2 fold change in test [1] is 0.267; in test [2], 0.021; in test [3] it was -0.029; in test [5] it was 0.018.
For the target PCIF1 (UniProt Q9H4Z3), the log2 fold change in test [1] is -0.015; in test [2], -0.013; in test [4], 0.026; in test [3] it was 0.066; in test [5], -0.111.
The corresponding values for POLD3 (UniProt Q15054) are -0.004, 0.002, 0.019, 0 and 0.034.
In the case of PYGO2 (UniProt Q9BRQ0), the log2 fold change is 0.064 in test [1], 0.031 in test [2], 0.024 in test [3] and 0.011 in test [5].
